Reference: PubChem BioAssay (NCATS)
Results filed as inconclusive are left out. Calls of active or inactive are those of the source. The call rests on the fitted dose curve; in most records, active means well fitted inhibition curve with a large enough effect; inconclusive means small, poorly fitted or top-dose-only effect; inactive means flat fitted curve, though single readings scatter.

Tests used:
Assay in all cases: qHTS profiling for inhibitors of Plasmodium falciparum proliferation (AID 504749); further: nearly all actives have a fitted effect of over 60% in size
Settings in all cases: P. falciparum in erythrocytes, SYBR Green DNA, 72 h; series mostly up to 28.7 µM
C2A = system: C2A
In short: (§1)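 SYBR Green fluorescence (ex 485 nm, em 535 nm) reports parasite DNA after 72 h compound exposure of infected red cells at 0.3% parasitemia, 2.5% hematocrit; signal normalized to 0.29 uM artemisinin and vehicle wells.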

CP185 = system: CP185
In short: as §1

CP191 = system: CP191
In short: as §1

CP192 = system: CP192
In short: as §1

CP194 = system: CP194
In short: as §1

CP201 = system: CP201
In short: as §1

CP203 = system: CP203
In short: as §1

CP211 = system: CP211
In short: as §1

CP215 = system: CP215
In short: as §1

CP217 = system: CP217
In short: as §1

Measured: Potency
Potency means the concentration at half of the fitted maximal effect.

CC1CCc2cc(F)cc3c(=O)c(C(=O)O)cn1c23 (stereo not given)
inactive: all assays above

C[C@H]1COc2c(C3(N)CC3)c(F)cc3c(=O)c(C(=O)O)cn1c23
inactive: all assays above

O[C@@H]1CO[C@H]2[C@@H]1OC[C@@H]2O
inactive: all assays above

O=C(O)Cc1cn(-c2ccccc2)nc1-c1ccc(Cl)cc1
inactive: all assays above

COc1cc(O)cc(O)c1
inactive: all assays above

Nc1ncnc2c1ncn2[C@@H]1O[C@H](COP(=O)(O)O)[C@@H](O)[C@H]1O
inactive: all assays above

Cn1c(=O)c2c(ncn2CCO)n(C)c1=O
inactive: all assays above

CCCOC(=O)c1ccc(N)cc1
inactive: all assays above

O=C(O)Cn1c(C(=O)Nc2nc(-c3ccccc3Cl)cs2)cc2ccccc21
inactive: all assays above

N[C@@H](Cc1ccc(O)cc1)C(=O)O
inactive: all assays above

C[C@@H]1CCC[C@H](C)N1
inactive: all assays above

CCN(CC)CCOC(=O)C(c1ccccc1)c1ccccc1
inactive: all assays above

CC(O)CCCCn1c(=O)c2c(ncn2C)n(C)c1=O (stereo not given)
inactive: all assays above

Cc1ccc(C(C)C)c(O)c1
inactive: all assays above

CCN(CC)C(=O)c1cccc(C)c1
inactive: all assays above

CC(=O)Oc1cccc(O)c1
inactive: all assays above

c1ccc2[nH]ccc2c1
inactive: all assays above

CC(C(=O)O)c1ccc2c(c1)Cc1cccnc1O2 (stereo not given)
inactive: all assays above

Cc1c(C)c2c(c(C)c1OC(=O)c1cccnc1)CC[C@@](C)(CCC[C@H](C)CCC[C@H](C)CCCC(C)C)O2
inactive: all assays above

NC(N)=NS(=O)(=O)c1ccc(N)cc1
inactive: all assays above

O=C(Cn1ccnc1[N+](=O)[O-])NCCO
inactive: all assays above

O=C(O)c1ccc(OCCCOc2ccc(C(=O)O)cc2)cc1
inactive: all assays above

CC[N+](CC)(CC(=O)Nc1c(C)cccc1C)Cc1ccccc1
inactive: all assays above

Cc1ccc(S(=O)(=O)NC(=O)NC2CCCCC2)cc1
inactive: all assays above

O=C(O)COC(=O)Cc1ccccc1Nc1c(Cl)cccc1Cl
inactive: all assays above

CCc1cccc(CC)c1NC(=O)CN(CC(=O)O)CC(=O)O
inactive: all assays above

Cc1c(N(C)C)c(=O)n(-c2ccccc2)n1C
inactive: all assays above

NS(=O)(=O)c1ccc(C(=O)O)cc1
inactive: all assays above

CC(C)(C)C(=O)OCOC(=O)[C@@H]1N2C(=O)[C@@H](NC(=O)[C@H](N)c3ccccc3)[C@H]2SC1(C)C
inactive: all assays above

Cc1cc(C)nc(NS(=O)(=O)c2ccc(N)cc2)n1
inactive: all assays above

CC(=O)Nc1ccccc1
inactive: all assays above

COC(=O)c1ccccc1C(=O)c1ccc(OCCN2CCCCC2)cc1
inactive: all assays above

Cc1c(Cn2ccnc2)c2ccccc2n1CCC(=O)O
inactive: all assays above

C[N+](C)(C)CC[N+]1(C)Cc2c(Cl)c(Cl)c(Cl)c(Cl)c2C1
inactive: all assays above

O=C(O)c1cc(=O)c2ccccc2o1
inactive: all assays above

CCc1nnc(NS(=O)(=O)c2ccc(N)cc2)s1
inactive: all assays above

C[C@@H](N)C(=O)O
active: CP203 9.53 µM | CP215 1.69 µM
inactive: all other assays above

CC1CC(OC(=O)c2ccccc2O)CC(C)(C)C1 (stereo not given)
inactive: all assays above

CC(=O)NCc1c(I)c(NC(C)=O)c(I)c(C(=O)O)c1I
inactive: all assays above

CCCC(O)C(CC)CO (stereo not given)
inactive: all assays above

Cc1cc(=O)[nH]c(=S)[nH]1
inactive: all assays above

CC(=O)Nc1ccc(OCCOCCOc2ccc(NC(C)=O)cc2)cc1
inactive: all assays above

CN1C(C)(C)CCCC1(C)C
inactive: all assays above

CCCCCCCCCCCCCCCCCCO
inactive: all assays above

CC(=O)SC[C@@H](Cc1ccccc1)C(=O)NCC(=O)OCc1ccccc1
inactive: all assays above

O=C(CN1CCNCC1)NC1CCCCC1
inactive: all assays above

COc1ccc(C(=O)NCc2ccc(OCCN(C)C)cc2)cc1OC
inactive: all assays above

COc1ccc2cc(CCC(C)=O)ccc2c1
inactive: all assays above

CC(C)CCOC(=O)c1ccc(N(C)C)cc1
inactive: all assays above
